SMILES strings stand for the structures. Out of some 69,000 compounds screened, about 8,600 (12%) showed an effect of 50% or more. The sample holds strong results, similar compounds and a random draw of the others, so the mix is not that of the screen.

The experiment concerns Plasmodium berghei. The experiment can be described thus: Screen against P. berghei liver stage (PbLuc), transformed with Luciferase, at 10uM. The conditions noted are these: tested at 10 uM. It is filed as functional, HepG2.
In the case of `Cc1cc(C(N)=O)ccc1NC(=O)c1nc(N2CCCC2)ncc1Cl`, the INHIBITION is reported as 20.1%.
The figure for `O=C(O)c1cnc2c(Br)cccc2c1O` is 27.5%; for `CC(CCc1ccc(O)cc1)NC1CCN(S(C)(=O)=O)CC1` (stereo not drawn) it is 55.5%; for `N#Cc1ccc(F)c(CN(CC(=O)N2CCCC2)CC2CCCO2)c1` (stereo not drawn) it is -13.5%.
Regarding `CC(c1ccccn1)N(C)Cc1cccc(C(=O)Nc2nccn2C)c1` (stereo not drawn), the INHIBITION is recorded as 9.57%.
Consider `O=c1cc2c(nn1CN1CCN(c3ccccc3)CC1)CCC2`, for which the INHIBITION was 16.6%.
Consider `CCn1ccnc1CN1CCCN(C(=O)c2cnn(C)c2)CC1`, for which the INHIBITION is -21.21%.
Then `Cc1nn(C)c(N(C)C)c1CNCCC(=O)NC1CCCC1`, with 64.8%.
The figure for `O=C(CNC(=O)c1ccoc1)NCCOc1ccc2c(c1)CCC2` is -112%; for `CCCN1CCN(C(=O)c2cccnc2)CC1` it is 64.7%.
The figure for `c1ccc(OCCNC2=NCCCN2)cc1` is 77.9%.
Consider `Cc1cc(-c2ccc(C(=O)O)cc2)nc(C2CCN(C(C)C)CC2)n1`, for which the INHIBITION is 2.71%.
The figure for `O=C(C1CC1)N1CCc2ccccc2C12CCNCC2` is 55.4%.
`Cc1cccc(NC(=O)c2cnc(C3CCCNC3)cn2)n1` (stereo not drawn): the INHIBITION was 10.4%.
Then `CN(CCCNC(=O)C1CCc2cn[nH]c2C1)c1ccc(F)cc1` (stereo not drawn), with 31.2%.
Then `O=C(c1ccc2c(c1)OCCO2)N1CCCC(n2ccnc2)C1` (stereo not drawn), with 37.9%; and `CN1CCCn2c(nc(CNC(=O)c3ccsc3)cc2=O)C1`, with 35.8%; and `CC(C)CN(Cc1ccsc1)C(=O)CCCn1cncn1`, with 62.8%.
`CSc1nc2cc(C)n(CC(N)=O)c2c(=O)n1CC(C)C`: the INHIBITION was determined as 42.3%.
The figure for `CCN(CC)c1ccc2ccc(C(=O)N(CCOC)CCOC)cn12` is 46.7%.
The figure for `Cc1cccc2c1ccn2CC(=O)O` is 35%.
The figure for `Cc1ccc(NC(=O)CCc2cnn(C)c2)cc1F` is 22.3%; for `Cc1cc2c(=O)n3c(nc2s1)CCN(Cc1c[nH]cn1)CC3` it is 23.2%.
Take `N#Cc1ccc(CNC(=O)C2=NN(c3ccccc3)C(=O)CN2)cc1`: the INHIBITION was -72.2%.
Then `CC(=O)c1cccc(NC(=O)N(CCO)C2CCc3ccccc32)c1` (stereo not drawn), with 24.8%; and `Cc1noc(C)c1-c1nc(NCCN(C)C)ncc1-c1cnccn1`, with -56.2%; and `COc1cccc(CSC=C2Nc3ccccc3S(=O)(=O)N2)c1`, with 27.7%.
Then `c1coc(-c2noc(CN3CCCC3Cn3cncn3)n2)c1` (stereo not drawn), with 31.8%.
Then `c1cnc(N2CCC(OCC3CCCCO3)CC2)nc1` (stereo not drawn), with 31.1%; and `Cc1cc(N(C)C)nc(N2CCn3c(nnc3C(C)C)C2)n1`, with 52.2%; and `Cc1noc(C(C)C)c1C(=O)NCCC(=O)N1CCCCC1`, with -18%.
For `Cc1nc[nH]c1-c1nccn1CCN1CCCC1=O`, the INHIBITION is given as -4.95%.
The figure for `Cc1nc2sccn2c1CN(CCCN(C)C)Cc1ccco1` is 33.5%; for `COc1cccc(CN(C)C(=O)CN2CC(n3nc(C)cc3C)C2)c1` it is 53.7%; for `Cc1nccn1-c1ccc(C(C)NCCC(C)C)cc1` (stereo not drawn) it is 62.8%.
Then `CO[C@@H]1CO[C@@]2(CCN(C(=O)COc3ccccc3C)C2)C1`, with 71%; and `Cn1cc(C2CC(=O)NC23CCN(Cc2nccs2)CC3)cn1` (stereo not drawn), with -0.371%.
The figure for `O=C(Nc1cccnc1-n1cc(Cl)cn1)C1CCCC1` is 48%; for `CCOc1cccc(NC(=O)c2cnc(C)cn2)n1` it is -24.5%; for `CNC(=O)C(C)S(=O)(=O)Cc1csc(-c2cccs2)n1` (stereo not drawn) it is 30.1%.
`CCc1noc(C2CCCCN2C(=O)c2cccs2)n1` (stereo not drawn): the INHIBITION stood at 9.32%.
Take `Cc1cnn(C2CN(CC(=O)N(C)Cc3ccc(C)o3)C2)c1`: the INHIBITION turned out to be 34%.
The figure for `CC(C)CNC(=O)CN(CC(=O)NCC(C)C)S(C)(=O)=O` is 37.4%; for `Cc1cccc(C(=O)N2CCC(C(=O)c3cc(F)ccc3F)CC2)n1` it is 11.6%.
Then `Cc1cc(C)n(NC(=O)c2ccc(Cl)cc2Cl)c(=O)c1`, with 60.4%; and `CC(C)c1cnc(CN(C)C2CCN(CCS(C)(=O)=O)C2)o1` (stereo not drawn), with 38.5%.
Take `Cc1nc2[nH]cc(C(=O)N3CCCCC3c3ccc(F)cc3)c(=O)n2n1` (stereo not drawn): the INHIBITION is listed as 57.1%.
Then `CC(=O)N1Cc2ccccc2CC2(CCCCN2C)C1` (stereo not drawn), with 42.4%.
Then `CN(C)Cc1noc2c1CN(C(=O)c1ccncc1)CC2`, with 39.4%.
Then `Cc1nnc(CCNC(=O)Nc2ccc(S(C)(=O)=O)cc2)[nH]1`, with -30%.
In the case of `Cn1c(=O)n(C)c2nc(Cl)c(CC(=O)c3ccccc3)n2c1=O`, the INHIBITION is -6.47%.
Consider `O=C(c1ccc2c(c1)CCC2)N1CCn2ncnc2C1`, for which the INHIBITION was determined as 40.4%.
Then `Cc1cnc(CN(C)C2CCN(CCCc3cnn(C)c3)C2)o1` (stereo not drawn), with 48.2%.
The figure for `NS(=O)(=O)Cc1cccc(C(=O)N2CCCC(n3cccn3)C2)c1` (stereo not drawn) is 14.815%; for `CC(C)Oc1ncnc2c1CCN(C(=O)c1cccn1C)CC2` it is 7.39%; for `CCN(Cc1c(C)nn(CC)c1C)S(=O)(=O)c1cnn(C)c1` it is 11.8%.
Then `Cc1cccc(OCCC(=O)N(C)CCC#N)c1C`, with -33.2%; and `Cn1ccnc1-c1cn(Cc2cn3c(n2)SCC3)nn1`, with 5.75%; and `CC(C)CNC(=O)[C@H]1C[C@H]2CN(Cc3cccnc3)C[C@@H]1O2`, with 65.9%.
Take `Cc1ccc(-c2cnc3n2CCN(C)C32CCN(CC3CC3)CC2)cc1`: the INHIBITION is listed as -12.1%.
In the case of `OC1(CN2CCCCC2)CCN(c2cc(C(F)(F)F)ccn2)C1` (stereo not drawn), the INHIBITION worked out at 33.9%.
Then `O=C(c1cc(F)cc2[nH]cnc12)N1CCCC1Cn1cccn1` (stereo not drawn), with 39.7%; and `Cc1ccc(C(=O)N2CCc3c(CNS(C)(=O)=O)cncc3C2)o1`, with -3.83%.
Then `CC(=O)N1CCC(Cc2cnc(-c3c(C)n[nH]c3C)cn2)C1` (stereo not drawn), with 36.4%.
For `Cc1ccc(CN2CCN(c3ncccc3C(N)=O)CC2CCO)cc1` (stereo not drawn), the INHIBITION is 36.5%.
For the compound `c1ccc(-c2cc(CN3C[C@H]4CC[C@@H](C3)N(CC3CC3)C4)on2)cc1`, the INHIBITION is 48.2%.
Then `COc1ccc(CCCC(=O)NCc2c(C)noc2C)cc1F`, with 29.3%; and `Cc1ncncc1C(=O)N1CCCC(n2ccnc2C)C1` (stereo not drawn), with -20.1%.
With `CC1c2ncc(Cn3cncn3)n2CCN1CC1CCOCC1` (stereo not drawn), the INHIBITION is given as -8.28%.
Then `CC(C)(C)OC(=O)N1CCC(C(=O)NCCNc2ncccn2)CC1`, with -33.9%.
For the compound `CN(C)c1cnn(CC(=O)N2CCN(c3ccccc3)CC2)c(=O)c1`, the INHIBITION stood at 53.7%.
The figure for `Cc1cc(C)nc(CN(C)C(=O)C(c2cccnc2)N2CCCC2)c1` (stereo not drawn) is 61.9%.
`N#Cc1ccc(F)cc1Cn1cnc(C2CCC2)cc1=O`: the INHIBITION is -22.3%.
The figure for `CCC(CC)c1cc(CNC(=O)N2CCC(CO)CC2)on1` is 40.4%.
The figure for `c1ccc(CN2CCCn3nnc(COc4ccccn4)c3C2)nc1` is 24.9%; for `Cc1ccc(CN(C)CC2(O)CCCN(C)C2)o1` (stereo not drawn) it is -12.7%; for `CCOC(=O)CN1CC(c2nc(-c3ccsc3)no2)C1` it is 9.96%.
Then `Cc1nn(C2CCCC2)c2nc(C(C)(C)CN3CCN(C)CC3)[nH]c12`, with 49.4%; and `CCOCC1CN(CCN2CCCCC2)Cc2cnn(C)c21` (stereo not drawn), with 36.9%.
As for `Cc1nc(C)c(C(=O)Nc2cccc(CN3CCC(CO)CC3)c2)o1`, the INHIBITION is 61.8%.
Then `Cc1ccc(C(=O)N2C[C@@H]3CCN(c4cccnc4)C[C@@H]3C2)cn1`, with 19.4%.
On to `Cc1nc2c(c(NCC(=O)NC(C)C)n1)Cc1ccccc1OC2`, for which the INHIBITION came to 5.87%.
Turning to `C=C(C)COc1ccccc1C(=O)NCCCc1nnn[nH]1`, the INHIBITION is recorded as 31.2%.
Then `Cc1cnn(CC2CN(Cc3nc4ccccc4nc3C)CCO2)c1` (stereo not drawn), with 58%; and `COc1ccc(-n2cc(CNC(=O)c3cscn3)nn2)cc1`, with -27.3%; and `CC(C)CN1C[C@H]2CCN(c3ncccn3)CC[C@H]2S1(=O)=O`, with -14.9%.
Then `COc1ccc(NC(=O)c2ccc[nH]2)c(N2CCN(C(C)=O)CC2)n1`, with 6.8%; and `Cc1n[nH]cc1C(=O)N1CCCC(n2nnc3cc(F)ccc32)C1` (stereo not drawn), with 21%.
The figure for `O=c1cc(CN2CC[C@@]3(O)CCCC[C@H]3C2)c2cccc3c2n1CCC3` is 42.1%.
In the case of `Cc1ccc(CN(Cc2ccccn2)C(=O)[C@H]2CC[C@@H](N)C2)s1`, the INHIBITION amounted to 60.8%.
The figure for `CN(CC(=O)Nc1cc(C(C)(C)C)n[nH]1)S(C)(=O)=O` is 3.63%; for `CN(CC1CCN(CCO)CC1)CC(O)c1ccc(F)cc1` (stereo not drawn) it is 34.1%; for `CN1C[C@@H](C(=O)N(C)C)[C@@]2(CCc3ccccc3C(=O)N2)C1` it is 4.41%.
Then `Cn1ccnc1CN(CCCO)CC(F)(F)F`, with 54.8%; and `CN1CCN(C(=O)c2cn3ccsc3n2)[C@H]2CS(=O)(=O)C[C@H]21`, with 38.5%.
In the case of `COc1ccc(C(=O)N2CCC(Nc3cccnn3)CC2)c(F)c1`, the INHIBITION was found to be -32%.
Then `NC(=O)C1CCCN1Cc1nccn1CC(F)(F)F` (stereo not drawn), with 30.9%; and `N#Cc1ccccc1C(=O)N1C[C@@H]2CC[C@H]1CN(Cc1ccccc1)C2`, with 27.6%.
In the case of `CN(C)c1cccc(CNC(=O)Nc2ccc3[nH]nnc3c2)n1`, the INHIBITION amounted to -4.13%.
The figure for `Cc1ccc(C2CSCCN2C(=O)c2ccnc(N(C)C)c2)o1` (stereo not drawn) is 12.3%; for `COc1ccc(-c2noc(CN3CC(n4cc(C)cn4)C3)n2)cc1` it is 89.5%; for `NC(=O)c1cccc(CCNC(=O)N2CCCC2)c1` it is 58.1%.
Then `CC(C)(C)c1coc([C@@H]2COCCN2Cc2ncc[nH]2)n1`, with 20.9%; and `CC(C)NC(=O)C1CCN(c2nc3nc[nH]c(=O)c3s2)CC1`, with 4.35%; and `C[C@@H]1CN(C(=O)C2(Cn3cccn3)CC2)C[C@@]1(O)C1CCC1`, with 9.845%.
The figure for `Cc1cnn(CC2CCCN2C(=O)c2cccc3[nH]ncc23)c1` (stereo not drawn) is 24.5%.
On to `CC(C)(C)n1nnnc1CN(CCc1ccccc1)Cc1ccccc1`, for which the INHIBITION is 65.7%.
The figure for `CCc1nc2n(n1)CC(NCC(=O)Nc1cc(C)nn1C)CC2` (stereo not drawn) is 5.03%; for `CN([C@@H]1CCC[C@@H](n2ccnc2)[C@@H]1O)S(=O)(=O)c1cn(C)cn1` it is 13.7%; for `CN(C)c1ncc(CN2CCOC(C(=O)Nc3ccccc3)C2)cn1` (stereo not drawn) it is 23.9%.
Then `CNc1cccc(C2CCCN(C(=O)c3ccn(C)n3)C2)n1` (stereo not drawn), with 26.3%.
With `O=C(Nc1ccccc1C(=O)NCCCN1CCOCC1)c1ccco1`, the INHIBITION is on record as 51%.
Then `Cc1nc(N2C[C@H]3CNC[C@H]3C2)c2sccc2n1`, with 55.6%.
